HTT ATP protect – protects HTT-Q103 PC12 cells, measured by ATP; PC12 HTT-Q103 induced, cytoprotection, ATP luminescence, 40 h; Potency, µM (titrated, usually from 56.4 µM), inactives show cytoprotection (ATP increase), hits mostly activators; 230,000 tested, 0.14% active; AID 1471; also: potency is read from the fitted curve at half-maximal effect; % of control where 0% means no effect; nearly all actives have a fitted effect of over 45% in size
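Huntington model: PC12 line, ecdysone-inducible HTTQ103 exon1–GFP, tebufenozide 100 nM. Test articles in a dose series. Endpoint luminescence from cellular ATP.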
NPSR antagonist – neuropeptide S receptor (human) antagonism, cAMP; Q6W5P4; CHO-NPSR cells, cAMP TR-FRET, antagonist mode; Potency, µM (doses to about 38.3 µM), without a hit: top-dose activity change, negative = inhibition, most hits filed as inhibitors; 220,000 tested, 1% active; AID 1461; also: potency is read from the fitted curve at half-maximal effect; % is scaled to controls: 0 for no effect and ±100 for the full control effect; nearly all actives have a fitted effect of over 50% in size
Target sequence (Q6W5P4 whole entry, looked up): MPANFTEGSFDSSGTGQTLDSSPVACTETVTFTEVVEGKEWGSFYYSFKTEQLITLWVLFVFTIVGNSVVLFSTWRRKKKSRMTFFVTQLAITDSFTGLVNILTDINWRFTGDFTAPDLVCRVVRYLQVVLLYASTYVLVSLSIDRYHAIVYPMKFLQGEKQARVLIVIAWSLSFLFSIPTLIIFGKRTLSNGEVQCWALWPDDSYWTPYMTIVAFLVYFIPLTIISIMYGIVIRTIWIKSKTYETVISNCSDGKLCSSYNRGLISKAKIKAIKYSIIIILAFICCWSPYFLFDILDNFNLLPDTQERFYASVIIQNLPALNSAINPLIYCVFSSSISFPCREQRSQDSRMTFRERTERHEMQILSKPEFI
HttQ103 aggreg – mutant huntingtin aggregation inhibition. 220,000 tested, 1.1% active. AID 1688. PC12 HttQ103-GFP aggregates, Acumen cytometry, 40 h. Potency, µM (top dose mostly 46.1 µM), for inactives: at the highest dose activity change, negative = inhibition, usual class: inhibitors; also: potency is read from the fitted curve at half-maximal effect; % is scaled to controls: 0 for no effect and ±100 for the full control effect; nearly all actives have a fitted effect of over 60% in size
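Read-out: GFP aggregate count by laser scanning cytometer (488 nm excitation, 500-530 nm emission, 1–25 µm objects >6 SD above background). Cells: PC12, inducible HTTex1-Q103-GFP, 100 nM tebufenozide; compounds titrated.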
Lamin A splicing – modulators of lamin A splicing; HeLa LMNA splicing GFP/RFP minigene ratio, 48 h; Potency, µM (top dose mostly 46.1 µM), without a hit: at the highest dose ratio change, negative = inhibition, hits mostly inhibitors; 200,000 tested, 0.01% active; active = well fitted inhibition curve with a large enough effect in the signal ratio, with a control signal flat, not every such curve was filed as active; inconclusive = small, poorly fitted or top-dose-only effect, or effect the other way, or a change in a side signal; the % refers to the signal ratio; also: potency is read from the fitted curve at half-maximal effect; % is scaled to controls: 0 for no effect and ±100 for the full control effect
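Read-out is the ratio of GFP to DsRed2 object intensity, acquired by 488 nm laser-scanning cytometry on HeLa lamin A-EGFP minigene reporter cells. Compound incubation 48 hrs at 37 °C in Opti-MEM with 2% FBS; DMSO 0.5% final.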
IMPase Li inh – IMPase inhibition in cells with lithium potentiation; 210,000 tested, 0.35% active; Potency, µM (series often up to 59.4 µM), without a hit: top-dose activity, negative = IMPase inhibition, most hits filed as inhibitors; CHO-M1 cells, IP1 TR-FRET (IP-One), carbachol + lithium;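 also: IP1 builds up when IMPase is blocked and the TR-FRET signal falls; potency is read from the fitted curve at half-maximal effect; plate controls were basal vehicle for no effect and high inhibitor control for full effect; nearly all actives have a fitted effect of over 50% in size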
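CHO-M1, 2000 cells/well, 16–30 h culture; cpd + low Li+, 30 min 37C; lysis with d2-IP1/Eu-anti-IP1 Ab, 10 min RT; TR-FRET 665/620 ratio and 620 channel; AC50 via Hill.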
IMPase cell inh – cell-permeable inhibitors of inositol monophosphatase (IMPase). P97697. CHO-M1 cells, IP1 accumulation, HTRF TR-FRET ratio. inhibition (IP1 accumulation), % at 46.1 µM. 120,000 tested, under 10 active. AID 901; active = well fitted curve in the direction sought with a large enough effect in the signal ratio, not every such curve was filed as active; inconclusive = small, poorly fitted or top-dose-only effect, or a change in a side signal; inactive = no such curve, though single readings can be large or run the other way; the % refers to the signal ratio;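 also: cells stimulated with carbachol in lithium chloride buffer; plate controls were DMSO basal wells for no effect and reference inhibitor wells for full effect; higher means more IMPase inhibition seen as more IP1 and lower FRET ratio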
Target sequence (P97697 whole entry, looked up): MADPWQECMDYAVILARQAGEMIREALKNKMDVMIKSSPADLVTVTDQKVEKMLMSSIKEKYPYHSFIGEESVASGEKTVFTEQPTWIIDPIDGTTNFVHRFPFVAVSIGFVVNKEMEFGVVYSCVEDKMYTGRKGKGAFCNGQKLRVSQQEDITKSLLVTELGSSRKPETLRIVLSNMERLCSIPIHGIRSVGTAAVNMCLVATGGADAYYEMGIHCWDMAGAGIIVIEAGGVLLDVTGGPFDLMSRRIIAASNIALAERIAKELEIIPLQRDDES
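Carbachol-driven Gq signalling in CHO-M1 cells (2000/well) generates IP1. Compounds that block IMPase raise IP1 and so reduce the FRET signal from Eu-anti-IP1 and d2-IP1 after a 10 min room-temperature lysis.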
* = called active by the depositor; ? = inconclusive; . = no result shown; ! = not confirmed by another sample; [ ] = dose if it differs, or a comment. Shown are actives, neighbours in structure and some others; about 1.6% of the full set was active somewhere. Unless noted, calls follow the shape of the dose curve; as a rule, active = well fitted curve in the direction sought with a large enough effect; inconclusive = small, poorly fitted or top-dose-only effect, or another doubt; inactive = no such curve, though single readings can be large; an effect the other way counts as inactive or inconclusive.

SMILES	HTT ATP protect	NPSR antagonist	HttQ103 aggreg	Lamin A splicing	IMPase Li inh	IMPase cell inh
Cc1ccc(C(C#N)c2ccc3c(C(F)(F)F)cc(C(F)(F)F)nc3n2)cc1 (stereo not given)	-55%	-12%[46.1 µM]	?	?	11%[38.3 µM]	9
O=C(N/N=C/c1cc(Br)ccc1O)C(=O)Nc1ccccc1OC(F)(F)C(F)F	-46%	?	8.9µM*	?	-4%[38.3 µM]	-19
CC1(C)OC(=O)C(=Cc2ccc(-c3ccc(Cl)c(C(=O)O)c3)o2)C(=O)O1	13%[10 µM]	-8%	-4%	23%[46 µM]	-8%	.
Cc1ccccc1NC(=O)CSc1nc2cc3c(cc2cc1C)CCC3	8%	-9%[46.1 µM]	-1%	?	8%[38.3 µM]	?
Cc1cc(N2CCN(C/C=C/c3ccccc3)CC2)n2ncnc2n1	?	-18%[46.1 µM]	3.5µM*	?	-8%[38.3 µM]	8
S=c1[nH]nc(-c2cc3c(s2)-c2ccccc2CC3)o1	18%[10 µM]	10µM*	1%	-7%	?	?
COCCCNc1nc2c(c(=O)[nH]c(=O)n2C)n1CC(O)COc1ccc(Cl)cc1 (stereo not given)	.	.	.	.	.	4
COc1ccc(Nc2nc3ccccc3nc2NS(=O)(=O)c2cccs2)cc1	-39%	0%[46.1 µM]	22µM*	9%[0.0737 µM]	-20%[38.3 µM]	1
Cc1c(Nc2cc(Cl)c3nonc3c2[N+](=O)[O-])c(=O)n(-c2ccccc2)n1C	-205%	6.3µM*	?	.	25%	.
O=[N+]([O-])c1cnc2ccccn12	4µM*	12%	7%[9.22 µM]	.	.	.
CCOC(=O)c1sc2nc(C)nc(SCC(=O)NC3CCS(=O)(=O)C3)c2c1C (stereo not given)	-17%	-39%	12%	-13%[46 µM]	13µM*	.
CCCC(=O)NC(c1ccco1)c1cc(Cl)c2cccnc2c1O (stereo not given)	1%	-27%[46.1 µM]	?	?	21%[38.3 µM]	4
CCNc1ncc2nc(-c3ccc(Cl)cc3)c(=O)n(C3CC3)c2n1	-49%	.	.	.	5µM*	.
C=CC[n+]1ccc(/C=C2\C=Cc3cc(C)ccc3N2CC)c2ccccc21	-189%	?	2.2µM*	.	42%	.
Oc1ccc(/C=N/N2CCN(C3c4ccccc4-c4ccccc43)CC2)cc1O	-60%[10 µM]	10µM*	-7%[9.22 µM]	.	.	.
O=C(O)C1CC=CCC1C(=O)N1CCN(c2nc(-c3ccccc3Cl)c3cc(Br)ccc3n2)CC1 (stereo not given)	-7%	13µM*	3%	?	11µM*	?
CS(=O)(=O)N1CCN(C(=O)c2cc(-c3cccnc3)nc3ccc(Cl)cc23)CC1	-3%	9%	4%	.	-3%	.
Brc1cc2c(cc1/C=N/Nc1nc(N3CCOCC3)nc(N3CCOCC3)n1)OCO2	1%[10 µM]	-1%	7%	-1%	5%	-5
CS(=O)(=O)N(CC(=O)NCc1ccncc1)Cc1ccc(Cl)cc1	-21%	0%[46.1 µM]	0.63µM*	9%	19%[38.3 µM]	4
Cc1nnc(N/N=C/c2cc([N+](=O)[O-])c(N3CCC(C)CC3)cc2N2CCC(C)CC2)n1N	-23%	10µM*	?	?	52%[38.3 µM]	13
CCC(=O)N(C1=C(NC)C(=O)c2ccccc2C1=O)C(C)C	-110%	11%	28µM*	.	-9%	.
CC(=O)Cc1nsc(NC(=O)c2ccc(-c3cc(Cl)ccc3Cl)o2)n1	-74%	-25%	4%	.	7%	.
CCCCCCOC(=O)C[N+](C)(C)CCOC1CC2CCC1(C)C2(C)C (stereo not given)	-67%[10 µM]	?	6.3µM*	?	36%[38.3 µM]	-4[1.84 µM]
Cc1ccc2c(C(=O)N3CCN(c4ccccc4)CC3)cc(-c3cccnc3)nc2c1C	1%[10 µM]	-48%	10µM*	.	0%	.
Cn1c(=O)n(C)c2cc(NS(=O)(=O)c3ccc4c(c3)CCCC4)ccc21	-12%[0.074 µM]	-23%[46.1 µM]	2.8µM*	?	40%[38.3 µM]	1
SMILES	HTT ATP protect	NPSR antagonist	HttQ103 aggreg	Lamin A splicing	IMPase Li inh	IMPase cell inh
Cc1cc(N/N=C/c2ccc(Cl)cc2)nc(NCc2ccccc2)n1	.	1%	13µM*	?	12%	10
c1nc(NC2CCNCC2)c2cc(-c3ccoc3)ccc2n1	1%	.	.	-2%	8%	.
C=CC(=O)OCC(CO)(COC(=O)C=C)COC(=O)C=C	?	.	.	.	4%	.
CN(C)CCOC(=O)c1ccc(N)cc1	8%[10 µM]	.	.	.	1%	.
CCN(CC)CCCn1c(=S)[nH]c2ccccc2c1=O	14%	-23%[46.1 µM]	-6%	0%	34%[38.3 µM]	3
O=C(CN1CCC(NC(=O)c2ccco2)CC1)Nc1ccccc1[N+](=O)[O-]	5%[10 µM]	1%	-6%[9.22 µM]	?	1%	.
Cc1cccc(/N=C/c2sc3ccccc3c2O)n1	5%[10 µM]	17%	1%[9.22 µM]	3%[46 µM]	.	.
Cc1cc2nc(-c3ccc(SCC(=O)NC(C)C)nc3)[nH]c2cc1C	-113%	-18%	-1%	-4%[9.22 µM]	3%	.
Cc1cccc(NC(=O)CSc2nc(=O)n(CCN3CCOCC3)c3c2CCC3)c1C	.	.	.	0%[46 µM]	.	.
CN(Cc1ccccc1)Cn1ccnc1	22%[10 µM]	.	.	.	5%	.
O=C(O)c1cc(-c2ccc(/C=C3/SC(=S)N(Cc4ccccc4)C3=O)o2)ccc1Cl	24%	10µM*	-2%	.	5%	.
Cc1cccc(Cc2cnc(NC(=O)C3Cc4ccc(C)cc4C(=O)O3)s2)c1 (stereo not given)	.	.	.	.	.	7
C(=N\Nc1nc(Nc2ccccc2)nc(Nc2ccccc2)n1)/c1cccnc1	-9%[10 µM]	?	4.5µM*	.	20%	.
Cc1ccc(-n2c(=O)c(C#N)cc3c(=O)n4cccc(C)c4nc32)cc1	5%	6%[46.1 µM]	-9%	-3%	10µM*	3
S=c1[nH]nc(-c2cccs2)n1/N=C/c1c(Cl)cccc1Cl	-31%	-14%	-9%	-10%[46 µM]	0%	.
CCCCCCCCCCCCCCCCOC[C@@H](COCC(F)(F)F)OP(=O)(O)OCO	8%[1.9 µM]	.	.	.	.	.
COc1ccc(N2CCN(CCNC(=O)c3ccc4c(c3)[nH]c(=S)n3c5ccccc5nc43)CC2)cc1	-60%	-20%	15%	?	14µM*	.
CCC(Sc1nc(-c2ccccc2)c(C#N)c(=O)[nH]1)C(=O)Nc1nnc(C)s1 (stereo not given)	5%[10 µM]	5%[46.1 µM]	-3%	-4%	3.2µM*	?
COC(=O)c1cn(-c2ccccc2)nc1-c1ccc(OC)cc1	15%[10 µM]	-19%	8%	.	13%	.
N#CC(C#N)=NNc1ccc(S(=O)(=O)N2CCCCC2)cc1	1%[10 µM]	-40%	20µM*	-1%	14%	.
Nc1nc2c(c(=O)[nH]1)CN(c1ccc(S(N)(=O)=O)cc1)CN2	1%[10 µM]	.	.	.	5%	.

Source: PubChem BioAssay
